Assay outcomes from PubChem.
Only a selection was taken, and hits are over-represented in it overall.
Dicer inh – inhibitors of Dicer pre-microRNA processing, primary screen, biochemical, cat-ELCCA, chemiluminescence | Endoribonuclease Dicer (Homo sapiens), Q9UPY3 | cat-ELCCA pre-miR-21 Dicer processing; active compounds read high | z-score at 25 µM | 47,000 compounds, 6% hits; in the data active means z-score above about 3, passing the limit was not always enough;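 further: plate controls were vehicle for no effect and no enzyme for full effect; higher signal means more uncleaved substrate so more Dicer inhibition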
Target sequence (Q9UPY3 whole entry, looked up): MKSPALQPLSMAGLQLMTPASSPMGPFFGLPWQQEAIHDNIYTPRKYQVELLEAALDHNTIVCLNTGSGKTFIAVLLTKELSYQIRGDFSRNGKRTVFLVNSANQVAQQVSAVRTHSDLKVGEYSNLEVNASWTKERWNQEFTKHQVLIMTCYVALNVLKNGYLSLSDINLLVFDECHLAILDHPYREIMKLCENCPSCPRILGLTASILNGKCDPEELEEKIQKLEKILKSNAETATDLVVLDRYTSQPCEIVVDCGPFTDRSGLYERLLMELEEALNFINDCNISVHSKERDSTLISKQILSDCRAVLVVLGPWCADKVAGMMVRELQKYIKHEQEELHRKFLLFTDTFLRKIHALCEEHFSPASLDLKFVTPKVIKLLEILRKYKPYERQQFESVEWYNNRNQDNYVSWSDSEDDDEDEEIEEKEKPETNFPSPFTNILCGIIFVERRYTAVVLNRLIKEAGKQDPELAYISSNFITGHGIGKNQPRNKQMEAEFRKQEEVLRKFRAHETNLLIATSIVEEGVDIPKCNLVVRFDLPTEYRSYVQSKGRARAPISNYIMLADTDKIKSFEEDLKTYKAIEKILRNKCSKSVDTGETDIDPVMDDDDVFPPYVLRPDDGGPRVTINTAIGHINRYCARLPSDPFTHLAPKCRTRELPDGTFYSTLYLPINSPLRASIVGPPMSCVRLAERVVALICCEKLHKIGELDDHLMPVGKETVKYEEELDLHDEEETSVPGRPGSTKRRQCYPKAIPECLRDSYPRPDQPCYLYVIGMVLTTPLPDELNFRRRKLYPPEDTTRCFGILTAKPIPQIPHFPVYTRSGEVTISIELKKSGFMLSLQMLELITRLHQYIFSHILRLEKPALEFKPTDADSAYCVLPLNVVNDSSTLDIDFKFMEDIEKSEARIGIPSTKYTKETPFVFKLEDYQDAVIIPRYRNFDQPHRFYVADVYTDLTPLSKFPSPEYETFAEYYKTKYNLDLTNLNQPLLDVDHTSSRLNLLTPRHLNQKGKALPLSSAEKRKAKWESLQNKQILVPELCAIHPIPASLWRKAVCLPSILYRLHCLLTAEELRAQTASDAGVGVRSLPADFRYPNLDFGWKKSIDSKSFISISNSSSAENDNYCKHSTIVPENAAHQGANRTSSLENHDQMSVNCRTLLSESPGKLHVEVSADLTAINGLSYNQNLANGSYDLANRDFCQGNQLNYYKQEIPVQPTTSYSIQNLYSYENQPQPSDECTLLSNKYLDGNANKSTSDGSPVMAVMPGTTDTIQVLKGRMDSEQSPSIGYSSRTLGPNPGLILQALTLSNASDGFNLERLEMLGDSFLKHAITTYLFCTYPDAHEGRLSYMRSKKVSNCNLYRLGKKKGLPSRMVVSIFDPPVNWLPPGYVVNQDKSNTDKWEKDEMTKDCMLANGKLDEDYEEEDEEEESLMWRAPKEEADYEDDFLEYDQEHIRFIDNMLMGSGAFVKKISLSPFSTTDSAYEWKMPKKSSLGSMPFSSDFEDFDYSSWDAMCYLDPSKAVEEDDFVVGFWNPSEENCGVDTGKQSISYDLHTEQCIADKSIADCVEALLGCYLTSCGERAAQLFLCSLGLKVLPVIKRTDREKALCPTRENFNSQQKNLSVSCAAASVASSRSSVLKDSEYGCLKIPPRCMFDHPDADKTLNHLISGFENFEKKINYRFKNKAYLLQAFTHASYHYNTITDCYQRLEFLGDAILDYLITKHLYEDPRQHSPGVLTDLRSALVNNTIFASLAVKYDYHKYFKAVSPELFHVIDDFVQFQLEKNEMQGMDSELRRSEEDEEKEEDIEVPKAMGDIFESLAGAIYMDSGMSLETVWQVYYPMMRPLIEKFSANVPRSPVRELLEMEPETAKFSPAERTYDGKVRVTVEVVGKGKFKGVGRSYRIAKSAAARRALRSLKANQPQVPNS
* = called active by the depositor.

SMILES | Dicer inh
COc1ccc(-n2nnnc2SCC(=O)O)cc1 | -1.4
CC1=C(C(=O)OCC(C)C)C(c2cccc(F)c2)C2=C(CC(c3ccccc3)CC2=O)N1 (configuration not stated) | 1.1
COc1ccc(NC(=S)Nc2cc3c(c(N)c2C)C(C)(C)CC3(C)C)cc1 | 0.57
COc1cccc(-c2csc(=NCc3cccnc3)n2-c2ccccc2)c1 | 0.83
Cc1ccc2c(C)nc(Nc3nc(C)cc(C)n3)nc2c1 | 0.47
O=S(=O)(c1ccc2c(c1)Cc1cc(S(=O)(=O)N3CCCCC3)ccc1-2)N1CCCCC1 | -0.07
O=C(Nc1ccc(Cl)cc1)Nc1cc(Cl)sc1Cl | 4.7*
CC1(C)CC(=O)C2=C(C1)N(Cc1ccccc1)CN(Cc1ccco1)C2 | 1.9
NC1=NC(c2ccncc2)n2c(nc3ccccc32)N1 (configuration not stated) | 0.89
CNNC(=S)Nc1ccc(Cl)cc1 | 0.59
Cc1ccc(C)c(COc2ccc(C)nc2NC(=O)c2ccc(F)cc2)c1 | 3.8*
CS(=NC(=O)c1ccc(Cl)cc1)c1ccc(OC(=O)c2ccc(Cl)cc2)cc1 (configuration not stated) | 1.1
O=C1/C(=C/c2cn(-c3ccccc3)nc2-c2ccccc2)CCc2ccccc21 | -1.5
O=c1[nH]c2ccc(S(=O)(=O)NCCc3ccc(F)cc3)cc2[nH]1 | 1.9
CCOC(=O)C1=C(N)Oc2cc(O)ccc2C1c1ccccc1 (configuration not stated) | 0.12
Cc1cc(-c2ccccc2)nc2c1/C(=N\O)CC(C)(C)C2 | -0.42
COc1cc2c(cc1OC)C(c1ccccc1N)=NCC2 | -2.9
CC1=C(C(=O)OCC2CCCO2)C(c2cccc(C)c2)C2=C(CC(C)(C)CC2=O)N1 (configuration not stated) | 2.2
O=C1CC(Cc2ccccc2)C(=O)N1c1cccc(Cl)c1 (configuration not stated) | 1.8
CCC12CN3CC(CC)(CN(C1)C3c1ccccc1F)C2=O (configuration not stated) | 1.4
COc1ccc(CCN2C(=O)CSC2=Nc2ccc(Cl)cc2C)cc1OC | 2.3
O=C1NC(=S)N/C1=C/c1cccs1 | 4.1*
Cc1sc(N)nc1-c1ccc(CC(C)C)cc1 | -1.7
O=C(Nc1ccc2oc(-c3ccc(F)cc3)nc2c1)c1ccc([N+](=O)[O-])o1 | 3*
O=C(O)c1c[nH]c2c(Cl)cccc2c1=O | 1.4
SMILES | Dicer inh
CCOC(=O)C1=C(C)NC2=C(C(=O)CCC2)C1c1ccc(C)cc1 (configuration not stated) | -2.3
COc1ccccc1CNc1nc2ccccc2n1CCN1CCOCC1 | 6.2*
O=C1CC(/C=C/c2ccccc2)Cc2nc(N3CCN(Cc4ccc5c(c4)OCO5)CC3)ncc21 (configuration not stated) | 4.6*
Cc1ccc(C2=CC(c3ccccc3)n3nc(NS(C)(=O)=O)nc3N2)cc1 (configuration not stated) | 0.3
O=C(O)c1ccc2nc(-c3ccccc3)c(-c3ccccc3)nc2c1 | 0.57
CCC(C)NC(=O)c1cc2n(n1)C(C(F)(F)F)CC(c1ccc3c(c1)OCO3)N2 (configuration not stated) | 2.5
Cn1c(/C=C/c2ccccc2)nc2ccccc21 | 3.7*
C=C(C)CSc1nc2sc3c(c2c(=O)[nH]1)CCCC3 | 0.28
COc1cc(/C=N/NC(=S)NCCc2ccccc2)cc(OC)c1OC | -0.71
COCCCn1c(=S)[nH]c2cc(Cl)ccc2c1=O | -10
CCOC(=O)c1c(NC(=O)COc2ccccc2Cl)sc2c1CCC2 | -0.4
COC(=O)c1cc2c(N)c(C#N)sc2nc1C(OC)OC | -1.1
COC(=O)C1=C(C)NC2=C(C(=O)CCC2)C1c1ccc(C#Cc2ccccc2)s1 (configuration not stated) | 3.1*
Nc1ccc(-c2nc3ccc(C(=O)O)cc3s2)cc1 | 0.3
O=C(Nc1nc2ccccc2n1CCN1CCOCC1)c1cccc([N+](=O)[O-])c1 | 0.22
COCCCNC(=S)N/N=C/c1ccc(O)cc1O | -2.7
CC(=O)Oc1cc2sc(=O)oc2c2ccccc12 | -4.4
Cc1nc2ccc(C(F)(F)F)cc2nc1C | 3.5*
COC(=O)C(N)CCSC (configuration not stated) | -0.52
CCOC(=O)c1c(C)n(-c2ccc(Br)cc2)c2ccc(O)cc12 | -0.48
Cc1ccc(S(=O)(=O)n2c(=O)oc3cc(Cl)ccc32)cc1 | 16*
Cc1cc(-c2noc(COc3cccc(Cl)c3)n2)c2ccccc2n1 | -0.29
Oc1cccc(N2Cc3ccccc3C2)c1 | 4.4*
CN1c2ccsc2C(=O)/C(=C\N=S(C)(=O)c2ccc(Cl)cc2)S1(=O)=O (configuration not stated) | 0.98
O=C(NCc1ccncc1)c1cc2n(n1)C(C(F)(F)F)CC(c1ccco1)N2 (configuration not stated) | 0.35
SMILES | Dicer inh
CCOC(=O)c1cc2nc3sccn3c2s1 | -0.99
CCc1ccc(CNc2nc3ccccc3n2C)cc1 | 3.4*
CCOC(=O)c1cc(C)nn1C(=O)c1ccc(C)cc1 | 8.2
CNC(=O)NNC(=O)c1sc(SC)c2c1CCC=C2 | -0.33
Cc1ccc2[nH]c(C)c(CN(C)C)c(=O)c2c1 | 0.69
Cc1nn(C)c(C)c1CNC(=O)c1cc2n(n1)C(C(F)(F)F)CC(c1ccc3c(c1)OCO3)N2 (configuration not stated) | -1.2
Cc1cc(/C(N)=N/OC(=O)C(C)(C)C)cc(/C(N)=N/OC(=O)C(C)(C)C)c1 | 5.7
CCCCCc1ccc(C(=O)CCC(=O)O)cc1 | -0.19
O=C(Cn1cccc(C(F)(F)F)c1=O)c1ccccc1 | 4.3
Cc1cc(C)c(N2CC(=O)NCC2=O)c(C)c1 | 0.58
S=c1[nH]nc(-c2ccncc2)n1Cc1ccccc1 | 1.2
CC(C)(C)C1=NN(c2ccccc2)C(=O)C1 | -5.6
O=C(Nc1ccc(Cl)cc1)c1cc2sccc2s1 | -0.07
CCOC(=O)/C=C(\C)Nc1ccc(OC)cc1 | 0.16
COc1cccc(C2C(C#N)=C3N=C(N)c4ccccc4N3C3=C2C(=O)CCC3)c1OC (configuration not stated) | -2.4
CCOC(=O)C1=CNc2ccccc2N=C1N | -0.57
COC(=O)c1c(NC(=O)CCC(=O)O)sc2c1CC(C)(C)OC2 | 0.59
Cc1cn(-c2ncnc3scc(-c4ccccc4)c23)nc1C(F)(F)F | -0.97
CCOC(=O)c1cnc(-c2cccs2)nc1Nc1ccccc1 | 1.8
CSc1nnc2c(n1)OC(c1ccc(C(=O)O)cc1)Nc1ccc(Br)cc1-2 (configuration not stated) | 0.21
Cc1ccc(S(=O)(=O)Nc2ncccc2OCc2ccc(Cl)c(Cl)c2)cc1 | -0.73
CCOC(=O)C1=C(N)Oc2ccc3ccccc3c2C1c1cccc(O)c1 (configuration not stated) | 3.5*
CC1CCN(c2oc(-c3ccc(F)cc3)nc2S(=O)(=O)c2ccccc2)CC1 | -0.53
COc1ccc(Cl)cc1NC(=O)Nc1ccc(C(F)(F)F)cn1 | -1.6
CCOC(=O)c1cnn(-c2nc(C)nc3c2cnn3-c2ccccc2)c1N | 2.5
Cc1ccc(C(=O)COC(=O)c2cccc(N3C(=O)c4c(C)nc5ccccc5c4C3=O)c2)cc1 | 0.43
CSC(=NCc1ccco1)Nc1ccc(C)cc1C | 4.1*
O=c1[nH]c2ccc(Nc3nc4ccccc4nc3NS(=O)(=O)c3ccc(Cl)cc3)cc2[nH]1 | 2.4
Cc1ccc(C2Nc3ccccc3NC3=C2C(=O)CC(c2ccccc2)C3)cc1 (configuration not stated) | 1
